Experimental data as given in the supplement of paper PMC10127200.
Structures can show the parent of a compound that is named as a salt.

Legend:
Assay in all cases: Euclidean distance of Cell Painting phenotypic profile (signed KS, 77 features) to DMSO centroid (dimensionless distance); 5 or 10 uM (library dependent); higher = stronger phenotypic change vs DMSO (phenoactivity)
Settings in all cases: 48 h
786-O = test system: 786-O
In short: (§1)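 Phenoactivity is computed as Euclidean distance to the median vehicle profile. The profiles, drawn from 77 Harmony features scored as signed Kolmogorov-Smirnov statistics versus same-plate vehicle wells, were corrected for plate position, correlation-weighted and replicate-averaged at the top dose. Stained cells were imaged confocally at 20X (9 fields/well) after 48 h with library compounds at 10 or 5 uM, 0.1% DMSO final, in five cancer lines and a healthy fibroblast line.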

A549 = test system: A549
In short: as §1

DU145 = test system: DU145
In short: as §1

FB = test system: FB
In short: as §1

HEPG2 = test system: HEPG2
In short: as §1

OVCAR4 = test system: OVCAR4
In short: as §1

| SMILES | Euclidean distance (786-O) | Euclidean distance (A549) | Euclidean distance (DU145) | Euclidean distance (FB) | Euclidean distance (HEPG2) | Euclidean distance (OVCAR4) |
| --- | --- | --- | --- | --- | --- | --- |
| COc1cc2c(cc1Cc1cccc(Cl)c1F)c(=O)c(C(=O)O)cn2[C@H](CO)C(C)C [Elvitegravir (GS-9137. JTK-303)] | 1.44 | 2.36 | 1.33 | 0.872 | 0.582 | 1.76 |
| [O-][n+]1cccc(-c2nc3c(Cl)cccc3cc2[C@@H](Nc2ncnc3cccnc23)C(F)(F)F)c1 [Seletalisib (UCB-5857)] | 1.2 | 0.825 | 1.4 | 1.69 | 1.73 | 2.03 |
| C[C@H](NC(=O)[C@@H](Cc1ccc2ccccc2c1)NC(=O)[C@@H](C)N)C(=O)N[C@@H](Cc1c[nH]c2ccccc12)C(=O)N[C@H](Cc1ccccc1)C(=O)N[C@@H](CCCCN)C(N)=O | 1.39 | 0.626 | 1.01 | 0.873 | 2.01 | 1.29 |
| CC(=C(CCO)SSCC1CCCO1)N(C=O)Cc1cnc(C)nc1N (stereo in doubt) [Fursultiamine] | 1.19 | 0.749 | 0.785 | 1.06 | 0.579 | 1.17 |
| CN1CCN(c2cc3c(cc2F)c(=O)c(C(=O)O)cn3-c2ccc(F)cc2)CC1 [Difloxacin hydrochloride] | 1.51 | 0.685 | 0.906 | 1.1 | 0.824 | 1.17 |
| O=C(Nc1cnn2ccc(N3CCC[C@@H]3c3cc(F)ccc3F)nc12)N1CC[C@H](O)C1 [Larotrectinib (LOXO-101) sulfate] | 0.597 | 0.899 | 1.05 | 0.634 | 0.551 | 1.27 |
| O=C(Oc1cc(S(=O)(=O)c2ccccc2)ccc1[N+](=O)[O-])c1ccc(Cl)cc1 | 1.76 | 1.8 | 1.4 | 1.14 | 1.96 | 1.27 |
| CN(C)C(=O)N[C@H]1CC[C@H](CCN2CCN(c3cccc(Cl)c3Cl)CC2)CC1 [Cariprazine HCl] | 1.25 | 1.41 | 1.47 | 1.58 | 1.63 | 0.982 |
| CN1CCC(=C2c3ccccc3CCc3cccnc32)CC1 [Azatadine dimaleate] | 1.51 | 1.59 | 0.544 | 1.05 | 0.437 | 1.44 |
| O=C1CN(/N=C/c2ccc(-c3ccc([N+](=O)[O-])cc3)o2)C(=O)N1 [Dantrolene sodium] | 0.573 | 0.503 | 1.37 | 0.968 | 0.758 | 1.01 |
| COc1ccccc1OCCNCC(O)COc1cccc2[nH]c3ccccc3c12 (configuration not stated) [Carvedilol] | 1.59 | 1.04 | 1.42 | 1.64 | 2.22 | 1.86 |
| O=c1c2ccccc2nc2n1CCc1c-2[nH]c2ccccc12 [Rutaecarpine] | 0.752 | 1.05 | 1.52 | 1.22 | 1.08 | 1.48 |
| CN1CC(=O)N2[C@H](c3ccc4c(c3)OCO4)c3[nH]c4ccccc4c3C[C@@H]2C1=O [Tadalafil] | 1.16 | 0.906 | 0.404 | 0.948 | 0.78 | 1.22 |
| NC(=O)c1ccc(N(C(N)=O)c2c(F)cccc2F)nc1-c1ccc(F)cc1F | 1.24 | 1.16 | 1.41 | 1.37 | 0.723 | 1.18 |
| Cn1nnnc1SCC1=C(C(=O)O)N2C(=O)[C@@H](NC(=O)[C@H](OC=O)c3ccccc3)[C@H]2SC1 [Cefamandole nafate] | 1.06 | 0.559 | 1.12 | 0.954 | 0.484 | 0.965 |
| CN(C)CC/C=C1/c2ccccc2Sc2ccc(Cl)cc21 [Chlorprothixene] | 1.17 | 0.711 | 1.22 | 1.27 | 1.86 | 1.33 |
| COC(=O)N/N=C/c1c[n+]([O-])c2ccccc2[n+]1[O-] [Carbadox] | 0.912 | 0.99 | 0.837 | 1.23 | 1.04 | 1.46 |
| CCCCCCCC(=O)N[C@H](CN1CCCC1)[C@H](O)c1ccc2c(c1)OCCO2 [Eliglustat] | 0.75 | 1.58 | 1.05 | 1.48 | 1.2 | 1.06 |
| Cc1cc(Cn2cnc3c2CC(C(=O)O)N(C(=O)C(c2ccccc2)c2ccccc2)C3)ccc1N(C)C (configuration not stated) | 0.67 | 1.03 | 1.03 | 1.08 | 0.529 | 0.828 |
| Nc1ccn([C@@H]2O[C@H](CO)[C@@H](O)[C@@H]2O)c(=O)n1 [Cytarabine hydrochloride] | 3.21 | 3.25 | 2.45 | 2.97 | 2.73 | 3.43 |
| Cc1nc2n(c(=O)c1CCN1CCC(c3noc4cc(F)ccc34)CC1)CCCC2O (configuration not stated) [Paliperidone] | 0.901 | 0.427 | 0.828 | 0.783 | 0.494 | 0.895 |
| CCCCC/C=C\C/C=C\CCCCCCCC(=O)O [Linoleic acid] | 0.927 | 1.38 | 1.02 | 1.3 | 0.86 | 1.11 |
